# Bioassay records (PubChem)
# IL-1B inflam inh – inflammasome signaling inhibition, IL-1 beta readout | THP-1 LPS/ATP IL-1B secretion, AlphaLISA, 16 h; stronger effect = lower value | activity change, % at 57.5 µM | actives 4.7% (n = 360,000); in the data active = activity change below about -50%; inconclusive = mostly about -30% to -49%; note: % is set by controls: 0 for no effect and ±100 for the full control effect
#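 THP-1 cells pretreated 1 hr with compounds (up to 57.5 uM final), then stimulated with LPS (250 ng/mL final) plus ATP (1.25 mM final); secreted IL-1B measured by AlphaLISA after 16 hr, decreased signal indicating inhibition.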
# TDP1 cell CPT – growth inhibition of DT40 Tdp1-/-;hTDP1 cells with camptothecin (screen for TDP1 inhibitors). chicken DT40 Tdp1-/-;hTDP1 cells + 20 nM CPT, ATP luminescence, 48 h. AID 686979. actives 12% (n = 420,000). Potency, µM (titrated, usually from 46.2 µM), for the others: top-dose activity change, negative = growth inhibition, hits mostly inhibitors; note: potency is the fitted concentration of half-maximal effect; % is set by controls: 0 for no effect and ±100 for the full control effect; nearly all actives have a fitted effect of over 55% in size
#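 Chicken DT40 Tdp1-/- cells stably complemented with human TDP1 were seeded at 400 cells/well in medium containing 20 nM camptothecin, exposed to pin-transferred compounds, and grown at 37 °C for at least 48 hr. Viability was read as ATP luminescence.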
# HepG2 tox – HepG2 cytotoxicity, counter-screen for TGF-b inhibitors | AID 588856 | Potency, µM (series often up to 46.1 µM), without a hit: at the highest dose activity change, negative = cytotoxicity, usual class: cytotoxic | actives 0.76% (n = 410,000) | HepG2 CAGA-GFP viability, ATP luminescence, 18 h; note: potency is the fitted concentration of half-maximal effect
#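 CellTiter-Glo luminescence gave cytotoxicity after 18 hours at 37 degrees C. The cells were HepG2 CAGA-GFP in 1% FBS DMEM, stimulated with 500 pg/mL TGF-beta after compound addition. %Activity was normalised to no-cell wells (complete cell-killing) and DMSO (no toxicity), and curves were fitted and classified.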
# TGFb SMAD3 inh – TGF-b pathway inhibition; AID 588855; actives 1.2% (n = 410,000); HepG2 CAGA-GFP TGF-b/SMAD3 reporter, GFP fluorescence, 18 h; TGF-beta stimulated, 500 pg/mL final; Potency, µM (top dose mostly 46.1 µM), inactives show top-dose activity, negative = inhibition, usual class: inhibitors; note: potency is the fitted concentration of half-maximal effect; % is set by controls: 0 for no effect and ±100 for the full control effect; nearly all actives have a fitted effect of over 65% in size
#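 Per well, imaged GFP fluorescence of HEPG2 CAGA-GFP cells gives the signal; cells get compound, then TGF-beta (500 pg/mL final), 18 h at 37 degrees C; %Activity versus -TGF-beta and +DMSO controls.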
# DT40 TDP1 no CPT – qHTS for Inhibitors of human tyrosyl-DNA phosphodiesterase 1 (TDP1): qHTS in cells in absence of CPT. DT40 Tdp1-/- hTDP1 cells, no CPT, ATP luminescence, 48 h. Potency, µM (series often up to 46.2 µM), for inactives: at the highest dose activity change, negative = growth inhibition, actives largely listed as inhibitors. actives 15% (n = 420,000); note: potency is the fitted concentration of half-maximal effect; % is set by controls: 0 for no effect and ±100 for the full control effect; nearly all actives have a fitted effect of over 55% in size
#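 DT40 Tdp1-/-;hTDP1 cells, no CPT (DMSO vehicle only), 400 cells/well; compounds pin-transferred; ≥48 hr, 37 °C; CellTiter-Glo 30 min RT dark, luminescence read.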
# TDP1 inh – inhibitors of human tyrosyl-DNA phosphodiesterase TDP1 | Potency, µM (top dose mostly 130 µM), for inactives: top-dose activity change, negative = inhibition, actives largely listed as inhibitors | actives 0.28% (n = 350,000) | Q9NUW8 | recombinant TDP1, AlphaScreen DNA substrate cleavage; note: potency is the fitted concentration of half-maximal effect; % is set by controls: 0 for no effect and ±100 for the full control effect; nearly all actives have a fitted effect of over 40% in size
# Target sequence (Q9NUW8 whole entry, looked up): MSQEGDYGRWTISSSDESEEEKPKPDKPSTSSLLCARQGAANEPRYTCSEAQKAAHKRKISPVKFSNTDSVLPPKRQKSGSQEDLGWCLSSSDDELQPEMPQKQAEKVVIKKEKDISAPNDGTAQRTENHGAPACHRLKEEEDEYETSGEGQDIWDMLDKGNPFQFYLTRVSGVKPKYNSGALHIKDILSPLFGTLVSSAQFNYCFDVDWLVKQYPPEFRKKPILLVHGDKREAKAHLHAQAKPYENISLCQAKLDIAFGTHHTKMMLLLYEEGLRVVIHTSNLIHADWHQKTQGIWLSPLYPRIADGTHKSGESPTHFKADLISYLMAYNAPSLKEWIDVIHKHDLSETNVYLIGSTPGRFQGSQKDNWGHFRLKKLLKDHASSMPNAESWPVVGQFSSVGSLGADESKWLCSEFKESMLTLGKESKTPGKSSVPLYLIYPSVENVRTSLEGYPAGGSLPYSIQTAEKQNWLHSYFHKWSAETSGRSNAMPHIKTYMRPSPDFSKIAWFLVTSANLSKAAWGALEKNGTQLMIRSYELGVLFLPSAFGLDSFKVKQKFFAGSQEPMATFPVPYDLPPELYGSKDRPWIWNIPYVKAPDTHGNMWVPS
#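 Enzyme-compound mixtures sat 15 min at room temperature, followed by a 5 min reaction with 15 nM final substrate and 10 min with AlphaScreen beads. Recombinant human Tdp1 was used at 1 nM final.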
# * hit, by the source's call; i = inactive; ? = inconclusive; / = no result given; [ ] = remark or other dose. An excerpt weighted towards active compounds, which were near 18% of everything screened. Unless noted, calls come from the whole dose curve; as a rule, active = well fitted curve in the direction sought with a large enough effect; inconclusive = small, poorly fitted or top-dose-only effect, or another doubt; inactive = no such curve, though single readings can be large; an effect the other way counts as inactive or inconclusive.
SMILES,IL-1B inflam inh,TDP1 cell CPT,HepG2 tox,TGFb SMAD3 inh,DT40 TDP1 no CPT,TDP1 inh
CCSc1nsc(NC(=O)Nc2ccccc2Cl)n1,-78*,?,-49%,?,15µM*,/
c1ccc(Cn2c(SCc3nc4ccccc4s3)nnc2-c2ccco2)cc1,-15,15µM*,-6%,-1%,?,4%
CCOC(=O)C1=C[C@@H](C(C)(C)C)N(S(=O)(=O)c2ccc(C)cc2)[C@H]1c1ccc(OC)cc1,-9,?,-16%,?,21µM*,/
Cc1ccc2sc(N3CCN(C(=O)CCS(=O)(=O)c4ccc(F)cc4)CC3)nc2c1C,/,4.1µM*,-8%,?,2.6µM*,0%
CCC1C(=O)NCCN1Cc1ccc2c(c1)CN(Cc1ccc(OC)cc1OC)CCO2 (stereo not drawn),/,15%[9.04 µM],/,/,?,/
C=CCOC(=O)Nc1nc(CCNC(=O)OCc2ccccc2)c(C(=O)OC)s1,-17,-17%,/,/,-10%,/
COc1cc(C(CCN2CCCC2)c2c(OC)cc(OC)c3c(-c4ccccc4)cc(=O)oc23)cc(OC)c1OC (stereo not drawn),17,16µM*,-78%,?,21µM*,6%
COc1ccccc1NC(=O)Nc1nc(CC(=O)N2CCN(c3ccc(F)cc3)CC2)cs1,-9,?,-4%,-29%,?,3%
Cc1[nH]n(-c2ccccc2)c(=O)c1/C=C1\C=NN=C1c1ccccc1,/,19%,-38%,?,-3%,11%
O=C(CNC(=O)c1cn2ccccc2n1)Nc1ccc(F)c(F)c1,14,0%,-29%,0%,-5%,/
Cc1c(C(=O)N2CCCCC2)c(S(=O)(=O)NCc2ccccc2Cl)c(C)n1C,0,23µM*,5%,15%,?,9%
CCN(CC)S(=O)(=O)c1ccc(N2CCOCC2)c(NC(=O)c2cc3ccccc3oc2=O)c1,-11,?,-5%,-26%,16µM*,5%
CCC(C)C(=O)Nc1nc(C)c(-c2csc(Nc3cc(OC)ccc3OC)n2)s1 (stereo not drawn),-16,16µM*,-7%,-28%,15µM*,11%
COCCn1c(=NC(=O)CCS(=O)(=O)c2ccccc2)sc2ccccc21,-19,21µM*,-25%,?,16µM*,/
O=C(COc1ccccc1[N+](=O)[O-])N(C1CCCCC1)C1CCS(=O)(=O)C1 (stereo not drawn),4,?,-3%,10%,-25%,1%
COc1ccccc1NC(=O)c1ccc(-c2nn(C)c(=O)c3ccccc23)cc1,-56*,?,-4%,6%,21µM*,6%
Cc1ccsc1CN(C(=O)c1oc2ccc(F)cc2c1C)C1CCS(=O)(=O)C1 (stereo not drawn),/,12µM*,-25%,/,7.3µM*,10%
CC(=O)c1c(C)n(-c2ccccc2Br)c2ccc(O)cc12,11,?,0%,0%,?,/
COc1cc2c(cc1OC)CN(c1nc(CN3CCCCC3)nc3sc4c(c13)CCCC4)CC2,-11,?,11%,9%,?,1%
CCCCCn1nc(C(=O)N(CC)c2c(N)n(CCCC)c(=O)[nH]c2=O)c2ccccc2c1=O,21,7%,5%,11%,-5%,0%
Cn1c(=NC(=O)CS(=O)(=O)c2ccccc2)sc2cc([N+](=O)[O-])ccc21,-2,5%,-8%,1%,?,-1%
Cc1ccc(NC(=O)Cn2cnc3c2c(=O)n(C)c(=O)n3C)cc1C,/,-16%,-2%,9%,-24%,0%
Cc1noc(C)c1COc1ccccc1C(=O)N1CCN(S(=O)(=O)c2ccccc2F)CC1,3,?,3%,-16%,-16%,/
COc1ccc(NC2=NC3(CCCCC3)N=C(N)N2)cc1,-85*,-14%,-4%,-11%,-22%,2%
COCCNC(=O)C1(C)CCN(Cc2ccc(C(C)C)cc2)C1 (stereo not drawn),1,?,5%,16%,21µM*,/
SMILES,IL-1B inflam inh,TDP1 cell CPT,HepG2 tox,TGFb SMAD3 inh,DT40 TDP1 no CPT,TDP1 inh
Clc1ccc(CNc2ccc(N3CCN(Cc4ccccc4)CC3)cc2)cc1,-58*,?,-25%,-23%,?,10%
COCCCNC(=O)c1ccc(CSc2nc3cccnc3n2Cc2ccc(OC)cc2)cc1,/,23µM*,-27%,0%,16µM*,9%
O=S(=O)(Nc1ccc2c(c1)OCCO2)c1c(F)cccc1F,13,-93%,-40%,-1%,-114%,10%
CC(C)(C)OC(=O)N1CCC(c2c(C(=O)Nc3ccc4c(c3)OCCO4)cnn2-c2ccc(F)cc2)CC1,/,?,-14%,?,18µM*,1%
CCC(=O)NC(c1cccs1)c1cc(Cl)c2ccccc2c1O (stereo not drawn),/,/,1%,?,/,0%
O=C(Nc1cccc(C(F)(F)F)c1)c1cc(CN2CCOCC2)on1,/,-12%,-12%,3%,?,5%
O=[N+]([O-])c1ccc(O)c(/C=N/NC2=NS(=O)(=O)c3ccccc32)c1,-11,4.1µM*,-8%,2%,0.52µM*,15%
COc1ccc(Cl)cc1NC(=S)NCCCN1CCCC1=O,-6,-16%,-7%,-1%,-19%,-5%
CC1CC(C)CN(C(=O)COC(=O)CNS(=O)(=O)/C=C/c2ccccc2)C1 (stereo not drawn),-13,-2%,-16%,-1%,-5%,2%
CCOC(=O)c1[nH]c2ccc(F)cc2c1NC(=O)c1cc(OC)c(OC)c(OC)c1,-4,?,-27%,?,23µM*,4%
O=C(CSc1nc(=O)n(CCN2CCOCC2)c2c1CCC2)Nc1ccc(OC(F)(F)F)cc1,-75*,13%,-35%,?,-25%,0%
CCN1C=C(Cc2ccc(F)cc2)C2=C(C1)C(c1ccc(F)cc1)C(C#N)=C(N)O2 (stereo not drawn),-103*,?,-5%,?,16µM*,6%
